# a7 integrin act – integrin-mediated muscular dystrophy alleviation activation. alpha7betagal myoblasts, beta-gal FDG fluorescence, 48 h. Potency, µM (highest dose often 38.3 µM), without a hit: top-dose activation, most hits filed as activators. 350,000 compounds, 0.064% hits. AID 624291;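 further: 100% = response of the positive control SU9516; nearly all actives have a fitted effect of over 60% in size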
#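 alpha7betagal+/- myoblasts (passage 13, 250/well) treated 48 h at 37C with compounds at 1:260 dilution of DMSO stock. Lysed, then beta-galactosidase activity read as FDG fluorescence (ex 480/em 540) after 30 min, with pre-read for autofluorescence.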
# A-T KAP1 phos – potential ataxia-telangiectasia treatment; F2112 A-T fibroblasts, KAP-1 phosphorylation AlphaLISA; neocarzinostatin DNA damage 30 min before lysis; Potency, µM (doses to about 57.5 µM), for the others: at the top dose activation, hits mostly activators; 320,000 compounds, 0.19% hits; further: % of control where 0% means no effect; nearly all actives have a fitted effect of over 45% in size
#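 hTERT-immortalized A-T patient fibroblasts (F2112), 500 cells/well in OPTI-MEM, 1% FBS, got compounds for 60 min, then NCS for 30 min at 37C. Lysates were then assayed for phospho-KAP-1 by AlphaLISA (anti-pKAP1 donor, anti-KAP1 acceptor beads), 6 hr at 25C.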
# SW480 rerep – inducers of DNA re-replication in SW480 colon cancer cells; 340,000 compounds, 1.8% hits; SW480 DNA re-replication, Hoechst DNA content imaging, 48 h; Potency, µM (series often up to 46.1 µM), for inactives: at the highest dose re-replication activation, actives largely listed as activators; further: % of control where 0% means no effect; nearly all actives have a fitted effect of over 55% in size
#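 Hoechst fluorescence of nuclei (405 nm excitation, 500-530 nm emission) measured by plate-scanning imager after 48 hr compound exposure at 37 C; re-replication scored as increased number of nuclei with elevated intensity.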
# MCF10A rereplic – DNA re-replication induction in MCF 10a cells. Potency, µM (titrated, usually from 46.1 µM), inactives show at the top dose activity, positive = re-replication, hits mostly activators. MCF 10A DNA re-replication, Hoechst nuclear intensity, 48 h. 350,000 compounds, 2.9% hits. AID 624296; further: % of control where 0% means no effect; nearly all actives have a fitted effect of over 50% in size
# Mito fusion act – inhibitors of mitochondrial division or activators of mitochondrial fusion. S. cerevisiae fusion-defective mutant growth rescue, CellTiterGlo 48 h. Potency, µM (top dose mostly 46.1 µM), without a hit: top-dose growth rescue (activation), hits mostly activators. 320,000 compounds, 0.23% hits. AID 485298; further: % of control where 0% means no effect; nearly all actives have a fitted effect of over 45% in size
#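 Yeast fusion mutant, YPEG (non-fermentable carbon), compound, 48 h at 37C non-permissive; CellTiterGlo added, 10 min RT, luminescence read. Rescued growth = division inhibition.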
# * marks the source's active call; other numbers are inactive results; u = inconclusive; x = no result given; [ ] = another dose, or the depositor's remark. The list is not random: actives were taken first. Their share in the collection is about 4.2%. The call rests on the fitted dose curve; in most records, active means well fitted activation curve with a large enough effect; inconclusive means small, poorly fitted or top-dose-only effect; inactive means no such curve, though single readings can be large or run the other way. Potency means the concentration at half of the fitted maximal effect.
SMILES,a7 integrin act,A-T KAP1 phos,SW480 rerep,MCF10A rereplic,Mito fusion act
COc1ccc(-c2cc(C(=O)N(C)CC(=O)Nc3cccc(F)c3)c3ccccc3n2)cc1OC,-31%,x,x,x,x
CCc1ccc(-c2cc(C(F)(F)F)n3nc(C(=O)Nc4c(C)nn(Cc5ccccc5C)c4C)cc3n2)s1,10%,-3%,2.6µM*,u,2%
Cc1ccc(S(=O)(=O)Nc2ccccc2/C=N/c2nc3ccccc3n2C)cc1,-17%,-1%,5%,13µM*,4%
O=C1CN(C(=O)COc2ccc(Cl)c(Cl)c2)c2ccccc2N1,6%,-4%,6%,6%,-4%
Fc1ccc(-[n+]2nc(Nc3ccccc3)sc2-c2ccc(OCc3ccccc3)cc2)cc1,6%,-5%,0%,1.3µM*,-2%
COc1cc(OCc2ccccc2)c(C(=O)/C=C/c2ccc3c(c2)OCO3)c(OC)c1OC,-17%,x,u,15µM*,x
Cc1cc(C)c2nc(C(F)(F)F)c(C#N)c(N)c2c1,4%,x,-2%,u,-7%
Nc1c(C(O)(C(F)(F)F)C(F)(F)F)ccc2ccccc12,17%,28µM*,u,u,0%
O=S(=O)(Nc1ccc(Br)cc1)c1cccc(NS(=O)(=O)c2cccs2)c1,-6%,x,-6%,7.3µM*,x
CC(C)(C)c1ccc(OCC(=O)Nc2ccncc2)c(Br)c1,-31%,4%,-2%,15µM*,-10%
O=C(NCCc1cn[nH]c1)c1ccc2oc(CCc3ccccc3)nc2c1,19%,x,x,x,x
Cc1ccc(Cl)cc1NC1=C/C(=N\S(=O)(=O)c2cccs2)c2ccccc2C1=O,-66%,x,2.9µM*,0.65µM*,-9%
CCOC(=O)c1c(NC(=O)OC)sc2c1CCC2,-12%,4%,-12%,-6%,6%
Cc1c(NC(=O)/C(C#N)=C/c2ccc(-c3cc(Cl)ccc3Cl)o2)c(=O)n(-c2ccccc2)n1C,-12%,-13%,21µM*,19%,-1%
CN(Cc1cnccn1)Cc1cn(Cc2ccccc2)nc1-c1ccc2c(c1)OCO2,0%,4%,-2%,-3%,1%
Nc1c(C(=O)N2CCOCC2)sc2nc(N3CCOCC3)c3c(c12)CCCC3,21%,11%,-11%,15%,7%
Cc1ccc2cc(C#N)c(N3CCCN(C(=O)C4CCCO4)CC3)nc2c1C (stereo not drawn),-4%,1%,19%,21µM*,-2%
CCNC1CCC(Nc2ccnc3cc(Cl)ccc23)CC1 (stereo not drawn),-67%,x,u,13%,x
O=C(Nc1ccccc1)c1cc2ccccc2s1,35%,x,-1%,0%,x
CCOc1ccccc1Nc1nnc(SCc2nnc(-c3cc(OC)c(OC)c(OC)c3)o2)s1,-9%,-1%,0%,u,1%
FC(F)(F)c1cccc(Oc2nc(-c3ccccc3)nnc2C(F)(F)F)c1,1%,-2%,-2%,15µM*,5%
Oc1ccc(Br)cc1-c1cc(-c2ccc(Cl)cc2)n[nH]1,-60%,2%,15µM*,15µM*,23%
COc1ccc(S(=O)(=O)N2CCOC2CNC(=O)C(=O)NCCCN2CCCC2=O)cc1OC (stereo not drawn),5%,x,x,x,x
O=[N+]([O-])c1ccc(-n2nnnc2-c2ccccc2)c([N+](=O)[O-])c1,-47%,12%,5.2µM*,4.1µM*,-1%
C/C(CC1CC(C)OC1=O)=N\NC(N)=S (stereo not drawn),1%,7%,u,-5%,0%
SMILES,a7 integrin act,A-T KAP1 phos,SW480 rerep,MCF10A rereplic,Mito fusion act
COc1ccc2ccccc2c1/C=N/NC(=O)c1nnn(-c2nonc2N)c1C(C)C,-5%,13%,-7%,u,-2%
CCN(Cc1ccccc1)C(=O)C1CCN(Cc2sccc2C)CC1,-8%,-1%,29µM*,-2%,-5%
O=S(=O)(Nc1ccc2ccccc2n1)c1ccc2c(c1)CCO2,25%,3%,-1%,-3%,2%
Cc1ccc2nc(-c3cccc(-c4cccc(Cl)c4)c3)c(NCc3ccccc3)n2c1,-22%,u,22%[9.22 µM],7.3µM*,1%
N#C/C(=C\c1cccc(O)c1)C(=O)N1CCCCC1,-18%,2%,u,18µM*,-4%
O=C(Nc1ccccc1C(F)(F)F)C1CCN(C(=O)Cc2ccccc2)CC1,u,-2%,-4%,5%,3%
Cc1ccc(SCC(=O)NNC(=O)CNC(=O)c2ccc(Br)cc2)cc1,5%,7%,12%,6%,x
O=C(OCC(=O)N1CCN(S(=O)(=O)c2ccc(Cl)cc2)CC1)C1CCC1,1%,-13%,0%,-1%,6%
COc1cc(Nc2ccc(S(=O)(=O)N3CCN(C)CC3)cc2[N+](=O)[O-])cc(OC)c1,10%,-11%,3.3µM*,2%,0%
Cc1ccnc(NC(=O)C(C)N2C(=O)c3ccccc3S2(=O)=O)c1 (stereo not drawn),7%,-6%,-3%,-3%,-1%
O=C(Nc1ccc(-c2nc3ncccc3o2)cc1)c1ccc([N+](=O)[O-])o1,-13%,21%,2.3µM*,2.9µM*,-23%
COc1cc(CC(=O)N2CCc3ccccc32)cc(OC)c1OC,-4%,0%,2%,2%,-5%
CNCc1sccc1C,-1%,0%,-7%,-1%,1%
CC(C)Oc1ccc(S(=O)(=O)N2CCOCC2)cc1NC(=O)c1cccc(S(=O)(=O)N2CCCC2)c1,-16%,x,1%,-1%,x
CCCCCCn1c(O)c(/C=C2\C=NN=C2c2ccccc2)sc1=S,-57%,x,u,u,0%
c1ccc(C2=NN(c3ccccc3)CC2)cc1,u,34%,16µM*,21µM*,-2%
CCc1ccc2nc(SCC(=O)Nc3ccccc3N3CCOCC3)c(C#N)cc2c1,-36%,-3%,3.7µM*,3.7µM*,-18%
CC(OC(=O)CCOc1ccccc1)C(=O)Nc1ccc(Cl)cn1 (stereo not drawn),0%,16%,u,16µM*,-3%
N#CC1=C(N)C(C#N)(C#N)[C@H](c2c(F)cccc2F)[C@H]2CC3(CC=C12)OCCO3,-1%[7.66 µM],x,3.3µM*,4.1µM*,-18%
COc1cc2c(cc1OC)C1O[C@](CCCCN3C(=O)c4ccccc4C3=O)(C2)OC2=C1C(=O)c1ccccc1C2=O,x,-3%[11.5 µM],x,x,0%[9.22 µM]
O=C(O)CSc1cc(NS(=O)(=O)c2ccc(Cl)cc2)c2ccccc2c1O,-3%,12%,u,23µM*,-21%
CCOC(=O)c1[nH]c(C)c(C(=O)c2ccc(C)cc2)c1C,5%,3%,5.2µM*,1.5µM*,7%
O=C(Nc1nc(-c2cccs2)c(-c2cccs2)s1)C1(c2ccccc2)CC1,-16%,2%,5%,21µM*,4%

# Screening results from PubChem BioAssay.
